SMN2 splice up: enhancers of SMN2 splice variant expression. HEK293 SMN2-luciferase splicing reporter, luminescence, 30-36 h. Potency, µM (titrated, usually from 46.1 µM), inactives show at the highest dose activity change, positive = activation, usual class: activators. actives 2.8% (n = 210,000). AID 1458; note: % of control where 0% means no effect; nearly all actives have a fitted effect of over 55% in size
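qHTS luciferase splicing reporter: luminescence rises when SMN2 exon 7 is included in transfected HEK293 cells. Compound exposure lasted 30-36 h at 37C, with 4.5 mM final sodium butyrate as control, followed by a ONE-Glo read.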
ELG1 genotoxic: induces genotoxicity in HEK293T cells with luciferase-tagged ELG1 | HEK293T ELG1-luciferase reporter, luminescence, 16 h | Potency, µM (titrated, usually from 46 µM), inactives show at the highest dose activity change, positive = activation, most hits filed as activators | actives 1.3% (n = 330,000) | AID 504466; note: % of control where 0% means no effect; nearly all actives have a fitted effect of over 60% in size
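Screening used a luciferase reporter fused to human ELG1 in HEK293T cells. Luminescence was read on a CCD plate imager after 16 hr exposure and 30 min ONE-Glo incubation.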
FLuc counter: counter-screen for miR-21 project: firefly luciferase inhibitors or activators. purified FLuc, Km substrates, luminescence inhibition. Potency, µM (series often up to 57.5 µM), for inactives: top-dose activity change, negative = inhibition, usual class: inhibitors. actives 6.9% (n = 360,000);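 note: plate controls were vehicle for no effect and reference inhibitor for full effect; nearly all actives have a fitted effect of over 55% in size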
Target sequence (P08659 whole entry, looked up): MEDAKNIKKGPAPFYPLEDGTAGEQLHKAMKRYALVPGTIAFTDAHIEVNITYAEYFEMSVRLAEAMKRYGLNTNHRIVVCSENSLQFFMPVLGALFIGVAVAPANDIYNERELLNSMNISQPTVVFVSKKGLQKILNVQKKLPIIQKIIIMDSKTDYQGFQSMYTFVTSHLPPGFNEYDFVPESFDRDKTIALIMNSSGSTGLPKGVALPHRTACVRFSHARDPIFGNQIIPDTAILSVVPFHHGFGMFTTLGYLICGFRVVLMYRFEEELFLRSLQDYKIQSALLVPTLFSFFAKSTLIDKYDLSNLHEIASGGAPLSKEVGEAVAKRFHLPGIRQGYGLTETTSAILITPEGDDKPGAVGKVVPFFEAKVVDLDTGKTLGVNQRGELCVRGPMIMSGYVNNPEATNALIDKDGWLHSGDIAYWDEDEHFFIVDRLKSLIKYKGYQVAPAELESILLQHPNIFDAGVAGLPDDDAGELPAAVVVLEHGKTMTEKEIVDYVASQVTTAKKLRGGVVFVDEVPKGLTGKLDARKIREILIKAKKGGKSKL
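Biochemical qHTS of compounds, final roughly 60 µM downward over six points, against 10 nM purified firefly luciferase using Km concentrations of substrates (10 uM D-luciferin, 10 uM ATP) in Tris acetate pH 7.5 buffer; luminescence output.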
Rab9 prom act: Rab9 promoter activation | Huh7 Rab9 promoter-luciferase reporter, luminescence, 24 h | Potency, µM (doses to about 9.22 µM), without a hit: at the highest dose activation, negative = inhibition, most hits filed as activators | actives 2.8% (n = 320,000); note: % of control where 0% means no effect; nearly all actives have a fitted effect of over 60% in size
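Quantitative HTS format; Huh7 Rab9-luciferase reporter cells (1500/well) receive compound 2 h post-plating, incubate 24 h at 37 °C, then get luciferase reagent for 10 min before luminescence reading.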
Luc counter: blocks Kinase-Glo luciferase, a counter-screen artifact | actives 0.28% (n = 200,000) | Q27757 | AID 1379 | Potency, µM (titrated, usually from 38.3 µM), inactives show top-dose activity change, negative = inhibition, actives largely listed as inhibitors | Kinase-Glo luciferase, ATP luminescence, 8 min; note: % is set by controls: 0 for no effect and ±100 for the full control effect; nearly all actives have a fitted effect of over 60% in size
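Substrate mix (final 50 mM imidazole pH 7.2, 50 mM KCl, 7 mM MgCl2, 10 uM ATP, 0.01% Tween 20, 0.05% BSA) plus pin-tool compound, then Kinase-Glo detection mix; 8 min ambient, luminescence read.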
NPC1 prom act: activates the NPC1 promoter. Huh7 NPC1 promoter luciferase reporter, 24 h. Potency, µM (highest dose often 9.22 µM), inactives show at the top dose activation, most hits filed as activators. actives 2.4% (n = 320,000); note: % of control where 0% means no effect; nearly all actives have a fitted effect of over 60% in size
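Readout is luciferase luminescence, reflecting NPC1 promoter activation in stably transfected Huh7 cells after 24 h compound exposure at 37 °C in reduced-serum medium with 10% FBS.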
An asterisk follows results filed as active; [ ] = another dose, or the depositor's remark. Rows were chosen to be rich in hits. Some 7.3% of all compounds tested hit in one or more screens of this group. Calls come from the whole dose curve; as a rule, active = well fitted curve in the direction sought with a large enough effect; inconclusive = small, poorly fitted or top-dose-only effect, or another doubt; inactive = no such curve, though single readings can be large; an effect the other way counts as inactive or inconclusive. Potency is the fitted concentration of half-maximal effect.

COc1cccc(/C=C2\SC(=S)N(CCC(=O)NC3C=CS(=O)(=O)C3)C2=O)c1 (centres undefined) was read as ELG1 genotoxic 16%, FLuc counter 4.8µM*, Rab9 prom act 2% and NPC1 prom act 21%.
Screening Cc1ccc(OCC(=O)Nc2cccc(S(=O)(=O)NC3=NCCCCC3)c2)cc1C returned ELG1 genotoxic -5%, FLuc counter 15µM*, Rab9 prom act -1% and NPC1 prom act 0%.
`Cc1ccc(/C=N/NC(=O)Cc2cccs2)o1` gave SMN2 splice up 2%, ELG1 genotoxic -3%, FLuc counter -9%, Rab9 prom act 11%, Luc counter 0% and NPC1 prom act 10%.
`COc1ccc(NC(=O)c2c(-c3ccccc3)c(-c3ccccc3)nn(C)c2=O)c(OC)c1` gave SMN2 splice up 1% and FLuc counter -14%.
`Cc1ccc(NC(=O)C2C3/C=C\CCCCC32)cc1` (centres undefined) gave SMN2 splice up inconclusive, ELG1 genotoxic 15%, FLuc counter inconclusive, Rab9 prom act 3.5µM*, Luc counter 0% and NPC1 prom act inconclusive.
`O=C(Nc1cccc(Cl)c1)c1cc(-c2ccccc2)on1` gave FLuc counter 1.5µM*.
`CCOc1cc(-c2nc(-c3ccc(-c4ccc(OC)cc4)nc3OC)no2)cc(OCC)c1OCC` gave SMN2 splice up 5% and FLuc counter 0%.
Screening C(=N\Nc1nn[nH]n1)/c1ccccc1 returned SMN2 splice up -5%, ELG1 genotoxic 3%, FLuc counter -1%, Rab9 prom act 0%, Luc counter -6% and NPC1 prom act -1%.
`O=C(CCc1ccccc1)NCc1ccc2c(c1)OCO2` gave ELG1 genotoxic -6%, FLuc counter 0%, Rab9 prom act 2% and NPC1 prom act 0%.
Cc1cc(-c2ccccc2)nc2cc(C(=O)Nc3cc(C(F)(F)F)ccc3Cl)nn12 was read as SMN2 splice up -5% and FLuc counter -1%.
`Cc1cc2c(cc1NC(=O)c1ccccc1Cl)n(C)c(=O)c(=O)n2C` gave FLuc counter -2%.
`CCCCOc1cccc(-c2cc(C(=O)NNC(=S)NCC)c3ccccc3n2)c1` gave SMN2 splice up 21%, ELG1 genotoxic inconclusive, FLuc counter 1.5µM*, Rab9 prom act 16%, Luc counter 0% and NPC1 prom act 7%.
For O=C(Nc1cccc(NC(=O)c2ccco2)c1)c1ccccc1 the results were ELG1 genotoxic 0%, FLuc counter inconclusive, Rab9 prom act 3% and NPC1 prom act 2%.
Screening O=c1c2ccccc2cnn1-c1nc2ccccc2[nH]1 returned ELG1 genotoxic -8%, FLuc counter 0.17µM*, Rab9 prom act inconclusive, Luc counter 2µM* and NPC1 prom act 0.1µM*.
`COc1cccc(C(=O)Nc2cccc3ccccc23)c1` gave ELG1 genotoxic 4%, FLuc counter -15%, Rab9 prom act 6% and NPC1 prom act 0%.
`Cc1nc2c(c(C)c1CCC(=O)N1CCN(c3ccccc3)CC1)c(=O)n(C)c(=O)n2C` gave SMN2 splice up -2% and FLuc counter -2%.
COc1ccccc1N1CCN(/N=C/c2ccc(O)c(O)c2)CC1 was read as SMN2 splice up inconclusive, ELG1 genotoxic inconclusive, FLuc counter inconclusive, Rab9 prom act -21%, Luc counter -1% and NPC1 prom act -28%.
`O=C(/C=C/c1ccco1)N1CCc2ccccc21` gave SMN2 splice up 10µM*, ELG1 genotoxic 1µM*, FLuc counter 2.1µM*, Rab9 prom act 0.79µM*, Luc counter 10µM* and NPC1 prom act 1.8µM*.
Screening CN(C(=O)c1ccc2c(Cl)c3c(nc2c1)CCC3)c1ccccc1 returned ELG1 genotoxic inconclusive, FLuc counter 21µM*, Rab9 prom act inconclusive, Luc counter 12% and NPC1 prom act inconclusive.
`COc1ccccc1NC(=O)c1cc2ccccc2nc1C` gave SMN2 splice up -6%, ELG1 genotoxic -4%, FLuc counter 0%, Rab9 prom act -32%, Luc counter 0% and NPC1 prom act 14%.
For Cc1ccc(O)c(-c2cc(-c3ccccc3F)[nH]n2)c1 the results were SMN2 splice up 11µM*, ELG1 genotoxic 11µM*, FLuc counter 13µM*, Rab9 prom act 0%, Luc counter -8% and NPC1 prom act -2%.
Cc1cc2c(c(=O)o1)C1O[C@](c3ccsc3)(Cc3ccccc31)O2 was read as FLuc counter 4%[11.5 µM], Rab9 prom act -11%[1.84 µM] and NPC1 prom act 1%[1.84 µM].
Screening CCOC(=O)Cn1nc(/C=C/c2ccc(C(C)C)cc2)ccc1=O returned SMN2 splice up -11%, ELG1 genotoxic 1%, FLuc counter 11µM*, Rab9 prom act 13%, Luc counter -1% and NPC1 prom act 22%.
Screening N#C/C(=C\c1cccnc1)c1ccc([N+](=O)[O-])cc1 returned ELG1 genotoxic -4%, FLuc counter -11%, Rab9 prom act 3% and NPC1 prom act -3%.
For Cc1ccnc(NC(=S)NC(=O)c2cccs2)c1 the results were SMN2 splice up 6.3µM*, ELG1 genotoxic 2.1µM*, FLuc counter 4.3µM*, Rab9 prom act 0.79µM*, Luc counter -6% and NPC1 prom act 1.6µM*.
For O=C(NC1=NCCS1)c1cc2ccccc2o1 the results were SMN2 splice up 4µM*, ELG1 genotoxic 2.3µM*, FLuc counter 1.2µM*, Rab9 prom act 0.35µM*, Luc counter inconclusive and NPC1 prom act 0.32µM*.
O=C(O)c1ccc(NC(=O)c2cn(-c3ccccc3)nc2-c2ccc(F)cc2)cc1 was read as ELG1 genotoxic 5%, FLuc counter 2.7µM*, Rab9 prom act inconclusive and NPC1 prom act 22%.
Screening CCn1c(SCC(=O)N/N=C/C=C/c2ccco2)nnc1-c1ccccc1 returned SMN2 splice up -41%, ELG1 genotoxic 1%, FLuc counter inconclusive, Rab9 prom act -7%, Luc counter 1% and NPC1 prom act -5%.
CC(C)[C@H](NC(=O)Nc1ccc(Oc2ccccc2)cc1)C(=O)O was read as SMN2 splice up -3%, ELG1 genotoxic 2%, FLuc counter 24µM*, Rab9 prom act -3%, Luc counter -4% and NPC1 prom act 2%.
Screening O=C(Nc1ccc2[nH]c(=S)sc2c1)c1ccccc1 returned SMN2 splice up 11µM*, ELG1 genotoxic inconclusive, FLuc counter inconclusive, Rab9 prom act inconclusive, Luc counter 0% and NPC1 prom act 2.8µM*.

Screens from PubChem.
